Results published in PubChem BioAssay AID1159580 (chemical genetic matrix, 2015).
Several values for one entry are separate records, joined by “and”; a condition that tells them apart may be missing. Identical values can stand only once. Among all 5,500 compounds or so, about 2,000 (36%) were called active. Inconclusive results (about 18%) are left out. No stated cut-off is given here; in the data, active means normalized growth mostly below about 0.91 (no sharp cut-off); inconclusive means no clear call, values can overlap the other calls; inactive means mostly above about 0.92. The list shows a part of the results.

Assay: chemical genetic growth profiling, strain panel (AID 1159580);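 further: tested at 20 µM; growth read once vehicle control cultures reached saturation at 30 °C; 1 = growth at the plate median or of vehicle wells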
Conditions: S. cerevisiae deletion strains, growth OD

Measured: normalized growth

N#C/C(=C\c1ccc(O)cc1)C(=O)O
inactive: locus YAL013W, strain DEP1, stronger effect = lower value 0.988 | locus YAL021C, strain ccr4, stronger effect = lower value 0.979 | locus YAL026C, strain drs2, stronger effect = lower value 1 | locus YAL030W, strain snc1, stronger effect = lower value 1.01 | locus YBL061C, strain skt5, stronger effect = lower value 1.01 | locus YBR009C, strain hhf1, stronger effect = lower value 1.02 | locus YBR021W, strain FUR4, stronger effect = lower value 1.02 | locus YBR023C, strain chs3, stronger effect = lower value 1 | locus YBR171W, strain sec66, stronger effect = lower value 0.991 | locus YBR229C, strain ROT2, stronger effect = lower value 0.956 | locus YBR231C, strain swc5, stronger effect = lower value 1.01 | locus YBR279W, strain paf1, stronger effect = lower value 1 | locus YCL011C, strain gbp2, stronger effect = lower value 0.987 | locus YCL016C, strain dcc1, stronger effect = lower value 1.01 | locus YCL029C, strain bik1, stronger effect = lower value 0.997 | locus YCL061C, strain MRC1, stronger effect = lower value 0.993 | locus YCL069W, strain vba3, stronger effect = lower value 0.996 | locus YCR088W, strain abp1, stronger effect = lower value 0.987 | locus YDL005C, strain med2, stronger effect = lower value 0.997 | locus YDL035C, strain GPR1, stronger effect = lower value 0.994 | locus YDL040C, strain nat1, stronger effect = lower value 1 | locus YDL074C, strain BRE1, stronger effect = lower value 0.966 | locus YDL101C, strain DUN1, stronger effect = lower value 0.951 | locus YDL134C, strain PPH21, stronger effect = lower value 0.987 | locus YDL185W, strain tfp1, stronger effect = lower value 0.976 | locus YDL192W, strain arf1, stronger effect = lower value 0.993 | locus YDR001C, strain nth1, stronger effect = lower value 0.996 | locus YDR069C, strain doa4, stronger effect = lower value 1 | locus YDR101C, strain arx1, stronger effect = lower value 1.01 | locus YDR137W, strain rgp1, stronger effect = lower value 0.992 | locus YDR150W, strain NUM1, stronger effect = lower value 0.981 | locus YDR159W, strain sac3, stronger effect = lower value 1.01 | locus YDR162C, strain NBP2, stronger effect = lower value 0.937 | locus YDR195W, strain ref2 0.988 | locus YDR297W, strain sur2, stronger effect = lower value 0.997 | locus YDR318W, strain mcm21, stronger effect = lower value 1.04 | locus YDR334W, strain swr1, stronger effect = lower value 0.961 | locus YDR335W, strain msn5, stronger effect = lower value 1 | locus YDR388W, stronger effect = lower value 1.01 | locus YDR392W, strain spt3, stronger effect = lower value 0.972 | locus YDR502C, strain sam2, stronger effect = lower value 0.987 | locus YEL003W, strain gim4, stronger effect = lower value 0.989 | locus YEL037C, strain rad23, stronger effect = lower value 0.986 | locus YEL061C, strain CIN8 (second series), stronger effect = lower value 0.984 | locus YEL061C, strain CIN8, stronger effect = lower value 0.984 | locus YER015W, strain faa2, stronger effect = lower value 1 | locus YER016W, strain bim1, stronger effect = lower value 1.01 | locus YER110C, stronger effect = lower value 0.999 | locus YER111C, strain swi4, stronger effect = lower value 0.999 | locus YER155C, strain BEM2 (second series), stronger effect = lower value 1.01 | locus YER155C, strain BEM2, stronger effect = lower value 0.987 | locus YER167W, strain BCK2, stronger effect = lower value 1.01 | locus YFR010W, strain ubp6, stronger effect = lower value 0.983 | locus YGL078C, strain dbp3, stronger effect = lower value 0.985 | locus YGL086W, strain mad1, stronger effect = lower value 1.02 | locus YGL167C, strain pmr1, stronger effect = lower value 1.01 | locus YGL173C, strain kem1, stronger effect = lower value 1 | locus YGL227W, strain vid30, stronger effect = lower value 0.998 | locus YGL240W, strain doc1, stronger effect = lower value 1.03 | locus YGL248W, strain PDE1, stronger effect = lower value 0.976 | locus YGL253W, strain hxk2, stronger effect = lower value 0.999 | locus YGR078C, strain PAC10, stronger effect = lower value 0.97 | locus YGR135W, strain pre9, stronger effect = lower value 0.988 | locus YGR229C, strain SMI1, stronger effect = lower value 0.996 | locus YGR252W, strain gcn5, stronger effect = lower value 1.09 | locus YHR013C, strain ard1, stronger effect = lower value 1.02 | locus YHR027C, strain rpn1, stronger effect = lower value 0.99 | locus YHR030C, strain SLT2, stronger effect = lower value 0.997 and 1.06 | locus YHR079C, strain IRE1 (second series), stronger effect = lower value 1 | locus YHR079C, strain IRE1, stronger effect = lower value 1.07 | locus YHR094C, strain hxt1, stronger effect = lower value 0.998 | locus YHR129C, strain ARP1, stronger effect = lower value 0.986 | locus YHR142W, strain chs7, stronger effect = lower value 0.954 | locus YHR200W, strain rpn10, stronger effect = lower value 0.996 | locus YIL066C, strain RNR3, stronger effect = lower value 0.981 | locus YIL073C, strain SPO22, stronger effect = lower value 1.1 | locus YIL125W, strain kgd1, stronger effect = lower value 0.997 | locus YIR030C, strain dcg1, stronger effect = lower value 0.988 | locus YJL092W, strain hpr5, stronger effect = lower value 0.979 | locus YJL095W, strain BCK1 (second series), stronger effect = lower value 1 | locus YJL095W, strain BCK1, stronger effect = lower value 0.979 and 1.08 | locus YJL115W, strain asf1, stronger effect = lower value 0.988 | locus YJL129C, strain trk1, stronger effect = lower value 0.98 | locus YJL134W, strain LCB3, stronger effect = lower value 0.983 | locus YJL154C, strain vps35, stronger effect = lower value 0.975 | locus YJL164C, strain tpk1, stronger effect = lower value 1 | locus YJL166W, strain qcr8, stronger effect = lower value 1.01 | locus YJL168C, strain set2, stronger effect = lower value 0.992 | locus YJL187C, strain SWE1 (second series), stronger effect = lower value 0.96 | locus YJL187C, strain SWE1, stronger effect = lower value 1 | locus YJR043C, strain POL32, stronger effect = lower value 1.04 | locus YJR066W, strain TOR1, stronger effect = lower value 0.992
